Compound activity (PubChem)
Only a selection was taken, and hits are over-represented in it overall.
Tg IFNy HTS = T. gondii growth inhibition with IFN-gamma, primary screen, cell-based; Toxoplasma gondii growth in IFN-gamma-treated host cells; stronger effect = lower value; activity change, negative = inhibition, % (concentration not given with the values); 69,000 compounds, 3.8% hits; AID 1259416, 2018; in the data active = activity change below about -70%, passing the limit was not always enough;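 note: host cells are HeLa cells infected with Toxoplasma gondii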
Of the large screens only hits and unclear results are named; the others gave an inactive call; ! = not confirmed by another sample.

COCCN1C(=O)CCc2cc(NS(=O)(=O)c3ccc(OC)c(Cl)c3)ccc21	none
Cc1cccc(Nc2nc(-c3nnc(-c4cccc(C)c4)o3)nc3ccccc23)c1	none
O=C(O)C1CCC(c2cc3cccnc3c(-c3cccc(F)c3)n2)CC1 (stereo not given)	none
O=C(NCCc1csc(-c2cccc(F)c2)n1)c1ccc(Br)cc1	none
CN1C(=O)C(c2cccnc2)CC12CCN(C(=O)c1ccc[nH]1)CC2 (stereo not given)	none
CCc1ccc(NC(=O)C(=O)NCCc2sc(-c3ccc(Cl)cc3)nc2C)cc1	none
Cc1ccc(C)c(-c2coc(-c3ccc(NC(=O)Nc4ccccc4F)cc3)n2)c1	none
CCCC(=O)O[C@]1(C(=O)COC(C)=O)CC[C@H]2[C@@H]3C[C@H](F)C4=CC(=O)C=C[C@]4(C)[C@@]3(F)[C@@H](O)C[C@@]21C	none
CCCC(=O)N1CCc2c([nH]c3ccccc23)C1c1ccc(OCC)cc1 (stereo not given)	none
COc1ccccc1N1CCN(C(=O)c2cc(C(C)(C)C)oc2C)CC1	Tg IFNy HTS -108
O=C1CCCN1Cc1nnc2n1CCCN(C(=O)c1ccco1)C2	none
O=c1[nH]c(NC2CCN(Cc3nnnn3Cc3ccccc3)CC2)nc2c1CCCC2	none
Cc1ccc(NC(=O)Cn2ncc3c(N4CCN(c5ccccn5)CC4)ncnc32)cc1Cl	Tg IFNy HTS -74
CCOc1ccccc1NC(=O)c1nc(Nc2ccc(Cl)cc2)c2ccccc2n1	none
c1cc(-c2cnccn2)c2cccnc2c1	none
CCOc1ccc2nc(SCC(=O)c3ccc4c(c3)OCCO4)c(C#N)cc2c1	none
COc1ccc2c3c([nH]c2c1)[C@@H](CO)N(S(C)(=O)=O)CC31CCN(CC2CCCC2)CC1	Tg IFNy HTS -107
COc1ccc(S(=O)(=O)N2CCC(c3n[nH]c(=O)cc3-c3cc(C)no3)CC2)cc1	none
O=C(COc1ccccc1)N1CCc2c([nH]c3ccccc23)C1c1ccc(Cl)cc1 (stereo not given)	none
O=C(O)c1ccc(NS(=O)(=O)c2cccc(C(=O)O)c2)cc1	none
Cc1cccc(Nc2nc(-c3nnc(-c4ccccc4)o3)nc3ccccc23)c1C	none
COc1ccc(CCNC(=O)c2nc(-c3cccc(F)c3)n3c2CCCCC3)cc1OC	Tg IFNy HTS -115
CSc1nc(-c2cccs2)cc(C(F)(F)F)c1C#N	none
O=C(O)c1cc(-c2ccc3c(c2)OCO3)cc(S(=O)(=O)N2CCSCC2)c1	none
Cn1cccc1CN1C[C@H]2CN(Cc3cccc(F)c3)C(=O)[C@@H]2C1	none
O=c1[nH]c2ccc(Cl)cc2c(-c2ccccc2)c1N1CCCCC1	none
CC(c1cccc(-c2nc3ccccc3n2CCO)c1)N1CCCC1 (stereo not given)	none
COc1cc(CCc2cc(NC(=O)c3ccc(N4C[C@@H](C)N[C@@H](C)C4)cc3)n[nH]2)cc(OC)c1	Tg IFNy HTS -74
CC1CCCN(C(=O)c2nc(-c3cccc(F)c3)n3c2CCCCC3)C1 (stereo not given)	none
CN(C)CC(=O)N[C@H]1CC[C@@H](CCNC(=O)C2CCC2)O[C@H]1CO	none
C[C@H](CO)N1C[C@H](C)[C@H](CN(C)C(=O)Nc2ccc(C(F)(F)F)cc2)Oc2ccc(NS(=O)(=O)c3ccc(Cl)cc3)cc2CC1=O	none
C=CCN1C(=O)CO[C@@H]2CN(c3cc(C(F)(F)F)ncn3)C[C@@H]21	none
Cc1ccc(NC(=O)Nc2ccc(C#N)cc2)cc1Cl	Tg IFNy HTS -71
CC(Cc1ccccn1)NC(=O)C12CC3CC(C1)CC(n1cncn1)(C3)C2 (stereo not given)	none
COc1ccc(-c2nnc(NC(=O)[C@@H]3C[C@@H]4C=C[C@H]3C4)s2)cc1OC	none
O=C(NCCc1csc(-c2cccc(F)c2)n1)C(=O)Nc1ccc(F)cc1	none
Cc1ccc(NC(=O)CN2C(=O)CCc3cc(S(=O)(=O)N4CCC(C)CC4)ccc32)cc1	none
CCN1c2cc(C)ccc2-n2cccc2C12CCN(S(=O)(=O)c1ccccc1)CC2	Tg IFNy HTS -79
COc1ccc(CN2CCc3c([nH]c4ccccc34)C2c2cnn(C(C)C)c2)c(F)c1 (stereo not given)	none
COc1ccc(-c2coc3c(O)c(O)c(OC)cc3c2=O)cc1	none
CCOC(=O)[C@@]1(CCCCCCOc2ccc(Cl)cc2)CO1	none
COc1ccc(NC(=O)c2nnn(Cc3nc(-c4cccc(Cl)c4)oc3C)c2C)cc1	Tg IFNy HTS -110
CCn1cc(-c2ccnc3[nH]c(-c4cccc(CN(C)C)c4)cc23)c(-c2ccc(NC(=O)N(C)C)cc2)n1	Tg IFNy HTS -82.5
CCC(C(=O)N1CCN(c2ccccn2)CC1)n1c2ccccc2c2cnn(C)c(=O)c21 (stereo not given)	Tg IFNy HTS -73
COc1nc2c(c(-c3ccco3)c1C#N)Cc1cc(NC(C)=O)ccc1-2	none
CC(C)C#Cc1ccc([C@@H]2[C@H](CO)N3C(=O)CN(C(=O)NC4CCCC4)C[C@@H]23)cc1	none
Fc1ccc(N2CCCN(CC3CCOC3)CC2)cc1 (stereo not given)	none
O=C1OC(Nc2ccc3c(c2)OCO3)c2ccccc21 (stereo not given)	none
O[C@@H]1CN(c2ccc(-c3ccccc3)nn2)CC[C@H]1c1ccc2c(c1)OCO2	none
CN(C)c1ccc(C(=O)c2ccccc2)cc1	none
C[C@@H]1CN([C@@H](C)CO)C(=O)CCCn2nncc2CO[C@@H]1CN(C)S(=O)(=O)c1cn(C)cn1	none
CCOc1ncccc1C(=O)N1Cc2cnc(Cc3ccc(OC)cc3)nc2C1	none
CCOc1nc2c(c(C)nn2-c2cccc(C)c2)c(C)c1CCC(=O)NCCc1c[nH]c2ccccc12	Tg IFNy HTS -78.9
CNC(=O)C[C@H]1C[C@@H]2CN(S(=O)(=O)c3cccnc3)C[C@@H]2O1	none
Cc1nnn2c1COCC(CNS(C)(=O)=O)C2 (stereo not given)	none
CCn1c(CNC(=O)C2CCC2)nc2c1CN(S(=O)(=O)c1ccc(F)cc1)CC2	none
O=C(Nc1ccc(Sc2cccs2)cc1)c1ccc(Cl)cc1	none
CCOC(=O)Cn1cc(CN2CCCC2c2c(C)noc2CC)c2ccccc21 (stereo not given)	none
Cc1ccc(-c2nc3c(s2)CN(C(=O)Nc2ccccc2C(F)(F)F)CC3)cc1	none
NC(=O)c1nc(F)c[nH]c1=O	none
NN1Nc2cc(S(N)(=O)=O)ccc2O1	none
CC(=O)Nc1nc(C2CCN(c3cc(C)ncn3)CC2)cs1	none
CC(C)(C)[S@@](=O)N1Cc2cc(C(=O)NC3CCC3)nc(-c3cccc(Br)c3)c2[C@H]1CCO	none
O=C(c1ccc(F)cc1F)N1CCC(c2nc3ccc(-c4cccnc4)cn3n2)CC1	none
Cc1cccc(-c2nc(Cn3nnc(C(=O)NCc4ccc(Br)cc4)c3C)c(C)o2)c1	none
O=C(NCCc1csc(-c2ccc(F)cc2)n1)C(=O)Nc1ccc(F)cc1F	none
Cc1cc(C(=O)Nc2ccc3c(c2)C(=O)N(C)[C@H]2CC[C@H](CC(=O)NCc4ccc(-c5ccccc5)cc4)O[C@H]2CO3)no1	none
C[C@@H]1CCCCO[C@@H](CN(C)Cc2ccncc2)[C@H](C)CN([C@@H](C)CO)C(=O)c2cc(NC(=O)Cc3ccccc3)ccc2O1	none
CSc1sc(-c2ccno2)c(-c2ccco2)c1C#N	none
COc1ccc(-c2nc3c(s2)CN(C(=O)Nc2cccc(SC)c2)CC3)cc1	Tg IFNy HTS -116
CC(Oc1ccccc1-c1ccc(-c2ccn[nH]2)cc1)C(N)=O (stereo not given)	none
O=C(CCO)N1CCOC2C(COc3ncccn3)CCC21 (stereo not given)	none
O=C(O)CSc1nc2cc(Cl)ccc2s1	Tg IFNy HTS -107
COc1ccccc1N1CCN(C(=S)c2ccccc2OC(F)(F)F)CC1	none
Nc1nc2c3cccc4cccc(c(=O)n2n1)c43	none
CN(C)CC/C=C1/c2ccccc2Sc2ccc(Cl)cc21	none
